# Test results published in the supplement of paper PMC8728848.
# The sample as a whole holds a higher share of the strongest signals than the screen did.
# How the values were obtained:
# Assay in all cases: glycan array binding signal (z-score within array); higher = stronger binding
# Conditions in all cases: glycan notation: IUPAC condensed, linker removed
# [1] = target: Man(a1-3)[Man(a1-6)]Man(b1-4)GlcNAc(b1-4)[Fuc(a1-6)]GlcNAc
# Procedure, shortened: (§1)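 The binding signal is a Z-score computed within each array. Data were drawn from 3228 arrays in the Consortium for Functional Glycomics database, restricted to those with a known protein sequence. Scores were averaged over arrays of the same protein sequence at different concentrations or buffers, and over linkers, and negative values can be taken as non-binding.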
# MurNAc(b1-4)GlcNAc = target: MurNAc(b1-4)GlcNAc
# Procedure, shortened: as §1
# [2] = target: Neu5Ac(a2-3)Gal(b1-3)GalNAc(b1-4)[Neu5Ac(a2-3)]Gal(b1-4)Glc
# Procedure, shortened: as §1
# [3] = target: Neu5Ac(a2-3)Gal(b1-3)GlcNAc(b1-2)Man(a1-3)[GlcNAc(b1-4)][Neu5Ac(a2-3)Gal(b1-3)GlcNAc(b1-2)Man(a1-6)]Man(b1-4)GlcNAc(b1-4)GlcNAc
# Procedure, shortened: as §1
# [4] = target: Neu5Ac(a2-3)Gal(b1-3)[Fuc(a1-4)]GlcNAc(b1-3)Gal(b1-3)[Fuc(a1-4)]GlcNAc
# Procedure, shortened: as §1
# [5] = target: Neu5Ac(a2-3)Gal(b1-4)GlcNAc(b1-3)Gal(b1-4)GlcNAc(b1-3)GalNAc
# Procedure, shortened: as §1
# [6] = target: Neu5Ac(a2-3)Gal(b1-4)GlcNAc(b1-3)Gal(b1-4)GlcNAc(b1-3)[Neu5Ac(a2-3)Gal(b1-4)GlcNAc(b1-3)Gal(b1-4)GlcNAc(b1-6)]GalNAc
# Procedure, shortened: as §1
# [7] = target: Neu5Ac(a2-3)Gal(b1-4)GlcNAc(b1-6)GalNAc
# Procedure, shortened: as §1
# [8] = target: Neu5Ac(a2-3)Gal(b1-4)GlcNAc(b1-6)[Gal(b1-3)]GalNAc
# Procedure, shortened: as §1
# [9] = target: Neu5Ac(a2-3)Gal(b1-4)GlcNAc(b1-6)[Neu5Ac(a2-3)Gal(b1-3)]GalNAc
# Procedure, shortened: as §1
# [10] = target: Neu5Ac(a2-3)Gal(b1-4)GlcNAc6S
# Procedure, shortened: as §1
# [11] = target: Neu5Ac(a2-6)Gal(b1-4)GlcNAc(b1-2)Man(a1-3)[Neu5Ac(a2-6)Gal(b1-4)GlcNAc(b1-2)Man(a1-6)]Man(b1-4)GlcNAc(b1-4)[Fuc(a1-6)]GlcNAc
# Procedure, shortened: as §1
# [12] = target: Neu5Ac(a2-6)Gal(b1-4)GlcNAc(b1-3)Gal(b1-3)GlcNAc
# Procedure, shortened: as §1
# [13] = target: Neu5Ac(a2-8)Neu5Ac(a2-3)Gal(b1-4)Glc
# Procedure, shortened: as §1
# [14] = target: Neu5Ac(a2-8)Neu5Ac(a2-3)[GalNAc(b1-4)]Gal(b1-4)Glc
# Procedure, shortened: as §1
# [15] = target: Neu5Gc(b2-6)Gal(b1-4)GlcNAc
# Procedure, shortened: as §1
binder,measurement,setting,value
APVPVTKLVCDGDTYKCTAYLDFGDGRWVAQWDTNVFHTG [PhoSpL (Pholiota squarrosa)],glycan array binding signal (z-score),[1],6.32
same,glycan array binding signal (z-score),MurNAc(b1-4)GlcNAc,-0.337
same,glycan array binding signal (z-score),[2],0.143
same,glycan array binding signal (z-score),[3],-0.151
same,glycan array binding signal (z-score),[4],-0.57
same,glycan array binding signal (z-score),[5],0.1
same,glycan array binding signal (z-score),[6],-0.169
same,glycan array binding signal (z-score),[7],-0.386
same,glycan array binding signal (z-score),[8],0.254
same,glycan array binding signal (z-score),[9],-0.322
same,glycan array binding signal (z-score),[10],0.087
same,glycan array binding signal (z-score),[11],4.01
same,glycan array binding signal (z-score),[12],-0.422
same,glycan array binding signal (z-score),[13],-0.197
same,glycan array binding signal (z-score),[14],-0.373
same,glycan array binding signal (z-score),[15],0.132
